Values joined by “and” are separate entries in the source; they are usually repeats but may differ in a detail not shown here. Identical values can stand only once. About 2,000 (36%) of roughly 5,500 compounds were called active. About 18% were inconclusive and are not listed. The list shows a part of the results. Values without a mark were called inactive. Cut-off read from the data, not from the text of the source: active = normalized growth mostly below about 0.91 (no sharp cut-off); inconclusive = no clear call, values can overlap the other calls; inactive = mostly above about 0.92.
Assay: chemical genetic growth profiling, strain panel (AID 1159580);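 note: tested at 20 µM; growth read once vehicle control cultures reached saturation at 30 °C; 1 = growth at the plate median or of vehicle wells; lower values mean less growth of the strain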
Settings: S. cerevisiae deletion strains, growth OD

`OC(CCN1CCCCC1)(c1ccccc1)C1CCCCC1` (stereo unspecified) gave a normalized growth (locus YAL013W, strain DEP1, hits give low values) of 1.01, a normalized growth (locus YAL021C, strain ccr4, hits give low values) of 0.968 and a normalized growth (locus YAL026C, strain drs2, hits give low values) of 0.994. For the same compound, the normalized growth (locus YAL030W, strain snc1, hits give low values) was 0.97, the normalized growth (locus YAL040C, strain CLN3, hits give low values) was 1.06 and the normalized growth (locus YBL061C, strain skt5, hits give low values) was 0.979. It also gave a normalized growth (locus YBR009C, strain hhf1, hits give low values) of 0.993, a normalized growth (locus YBR021W, strain FUR4, hits give low values) of 0.998 and a normalized growth (locus YBR023C, strain chs3, hits give low values) of 0.977. The normalized growth (locus YBR171W, strain sec66, hits give low values) was 0.974, the normalized growth (locus YBR229C, strain ROT2, hits give low values) was 1.01 and the normalized growth (locus YBR231C, strain swc5, hits give low values) was 0.957. For the same compound, the normalized growth (locus YBR279W, strain paf1, hits give low values) was 0.984, the normalized growth (locus YCL011C, strain gbp2, hits give low values) was 0.978 and the normalized growth (locus YCL016C, strain dcc1, hits give low values) was 0.993. It also gave a normalized growth (locus YCL029C, strain bik1, hits give low values) of 1, a normalized growth (locus YCL061C, strain MRC1 (second series), hits give low values) of 0.981 and a normalized growth (locus YCL061C, strain MRC1, hits give low values) of 0.966. For the same compound, the normalized growth (locus YCL069W, strain vba3, hits give low values) was 0.974, the normalized growth (locus YCR088W, strain abp1, hits give low values) was 0.98 and the normalized growth (locus YDL005C, strain med2, hits give low values) was 0.972. It also gave a normalized growth (locus YDL035C, strain GPR1, hits give low values) of 1.01, a normalized growth (locus YDL040C, strain nat1, hits give low values) of 0.98 and a normalized growth (locus YDL074C, strain BRE1, hits give low values) of 0.999. It also gave a normalized growth (locus YDL101C, strain DUN1, hits give low values) of 1.01, a normalized growth (locus YDL134C, strain PPH21, hits give low values) of 1.01 and a normalized growth (locus YDL185W, strain tfp1, hits give low values) of 1. The normalized growth (locus YDL192W, strain arf1, hits give low values) was 1.01, the normalized growth (locus YDR001C, strain nth1, hits give low values) was 0.969 and the normalized growth (locus YDR069C, strain doa4, hits give low values) was 0.948. For the same compound, the normalized growth (locus YDR101C, strain arx1, hits give low values) was 0.995, the normalized growth (locus YDR137W, strain rgp1, hits give low values) was 1.02 and the normalized growth (locus YDR150W, strain NUM1, hits give low values) was 1.02 and 0.996. The normalized growth (locus YDR159W, strain sac3, hits give low values) was 0.998, the normalized growth (locus YDR162C, strain NBP2, hits give low values) was 1.01 and the normalized growth (locus YDR195W, strain ref2) was 0.927. It also gave a normalized growth (locus YDR297W, strain sur2, hits give low values) of 0.965, a normalized growth (locus YDR318W, strain mcm21, hits give low values) of 0.991 and a normalized growth (locus YDR334W, strain swr1, hits give low values) of 0.975. It also gave a normalized growth (locus YDR335W, strain msn5, hits give low values) of 0.975, a normalized growth (locus YDR363W, strain ESC2, hits give low values) of 0.954 and a normalized growth (locus YDR388W, hits give low values) of 0.996. It also gave a normalized growth (locus YDR392W, strain spt3, hits give low values) of 1.01, a normalized growth (locus YDR502C, strain sam2, hits give low values) of 0.998 and a normalized growth (locus YEL003W, strain gim4, hits give low values) of 0.975. It also gave a normalized growth (locus YEL037C, strain rad23, hits give low values) of 0.969, a normalized growth (locus YEL061C, strain CIN8 (second series), hits give low values) of 0.974 and a normalized growth (locus YEL061C, strain CIN8, hits give low values) of 1.01. It also gave a normalized growth (locus YER002W, strain NOP16, hits give low values) of 1.03, a normalized growth (locus YER015W, strain faa2, hits give low values) of 0.976 and a normalized growth (locus YER016W, strain bim1, hits give low values) of 1. For the same compound, the normalized growth (locus YER110C, hits give low values) was 1, the normalized growth (locus YER111C, strain swi4, hits give low values) was 0.961 and the normalized growth (locus YER155C, strain BEM2 (second series), hits give low values) was 0.929. For the same compound, the normalized growth (locus YER155C, strain BEM2, hits give low values) was 0.791 (active), the normalized growth (locus YER167W, strain BCK2, hits give low values) was 1.01 and the normalized growth (locus YFR010W, strain ubp6, hits give low values) was 0.975. It also gave a normalized growth (locus YGL078C, strain dbp3, hits give low values) of 0.991, a normalized growth (locus YGL086W, strain mad1, hits give low values) of 0.993 and a normalized growth (locus YGL167C, strain pmr1, hits give low values) of 0.961. The normalized growth (locus YGL173C, strain kem1, hits give low values) was 0.934, the normalized growth (locus YGL227W, strain vid30, hits give low values) was 0.982 and the normalized growth (locus YGL240W, strain doc1, hits give low values) was 0.961. It also gave a normalized growth (locus YGL248W, strain PDE1, hits give low values) of 1.01, a normalized growth (locus YGL253W, strain hxk2, hits give low values) of 0.97 and a normalized growth (locus YGR078C, strain PAC10, hits give low values) of 0.996. The normalized growth (locus YGR135W, strain pre9, hits give low values) was 0.985, the normalized growth (locus YGR229C, strain SMI1, hits give low values) was 1 and 0.945 and the normalized growth (locus YGR252W, strain gcn5, hits give low values) was 0.975. For the same compound, the normalized growth (locus YHR013C, strain ard1, hits give low values) was 0.971, the normalized growth (locus YHR027C, strain rpn1, hits give low values) was 0.988 and the normalized growth (locus YHR030C, strain SLT2, hits give low values) was 1.02 and 0.961. It also gave a normalized growth (locus YHR079C, strain IRE1 (second series), hits give low values) of 0.992, a normalized growth (locus YHR079C, strain IRE1, hits give low values) of 0.99 and a normalized growth (locus YHR094C, strain hxt1, hits give low values) of 1. For the same compound, the normalized growth (locus YHR129C, strain ARP1, hits give low values) was 1.01, the normalized growth (locus YHR142W, strain chs7, hits give low values) was 0.978 and the normalized growth (locus YHR200W, strain rpn10, hits give low values) was 1. It also gave a normalized growth (locus YIL066C, strain RNR3, hits give low values) of 1.01, a normalized growth (locus YIL073C, strain SPO22, hits give low values) of 1.05 and a normalized growth (locus YIL125W, strain kgd1, hits give low values) of 1. For the same compound, the normalized growth (locus YIR030C, strain dcg1, hits give low values) was 0.999, the normalized growth (locus YJL092W, strain hpr5, hits give low values) was 0.954 and the normalized growth (locus YJL095W, strain BCK1 (second series), hits give low values) was 0.971. The normalized growth (locus YJL095W, strain BCK1, hits give low values) was 0.984 and 0.98, the normalized growth (locus YJL115W, strain asf1, hits give low values) was 0.961 and the normalized growth (locus YJL129C, strain trk1, hits give low values) was 0.953. It also gave a normalized growth (locus YJL134W, strain LCB3, hits give low values) of 1.01, a normalized growth (locus YJL154C, strain vps35, hits give low values) of 0.971 and a normalized growth (locus YJL164C, strain tpk1, hits give low values) of 1.01. It also gave a normalized growth (locus YJL166W, strain qcr8, hits give low values) of 0.925, a normalized growth (locus YJL168C, strain set2, hits give low values) of 0.991 and a normalized growth (locus YJL187C, strain SWE1 (second series), hits give low values) of 1.01. The normalized growth (locus YJL187C, strain SWE1, hits give low values) was 0.975, the normalized growth (locus YJR043C, strain POL32, hits give low values) was 1.01 and the normalized growth (locus YJR066W, strain TOR1, hits give low values) was 0.93.
